Source: PubChem BioAssay (Tox21)
Results filed as inconclusive are left out. Active and inactive are the calls of the source. Calls come from the whole dose curve; as a rule, active = well fitted cell-killing curve with a large enough effect in the repeat runs; inconclusive = weak or mixed curves; inactive = flat fitted curve, though single readings scatter.

Assay: qHTS RealTime-Glo MT Cell Viability Assay in HepG2 cells - 8 hour (AID 1224873); note: nearly all actives have a fitted effect of over 55% in size
Conditions: RealTime-Glo luminescence; series mostly up to 76.8 µM
Excerpt: National Center for Advancing Translational Sciences [NCATS]
NIH Chemical Genomics Center [NCGC]
U.S. Environmental Protection Agency [EPA]
National Institutes of Environmental Health Sciences [NIEHS]
National Toxicology Program [NTP]
U.S. Food and Drug Administration [FDA]
Measure of cell viability is critical in the cell-base assay. Analysis of cell viability is necessary for the characterization of cell responses to cytotoxic drugs and environmental stress. A RealTime-Glo MT Cell Viability Assay to monitor cell viability in real time of continues cell culture during 40 hours of compound treatment was used to screen Tox21 10K library compounds in HepG2 cells. The RealTime-Glo MT Cell Viability Assay is a nonlytic, homogeneous, bioluminescent method to measure cell viability in real time using a simple, plate-based method. The assay involves adding NanoLuc luciferase and a cell-permeant prosubstrate to cells in culture. Viable cells reduce the proprietary prosubstrate to generate a substrate for NanoLuc luciferase. This substrate diffuses from cells into the surrounding culture medium, where it is rapidly used by the NanoLuc Enzyme to produce a luminescent signal. The signal correlates with the number of viable cells, making the assay well suited for cytotoxicity studies.
Tox21 Assay Protocol Summary:
The mixture of HepG2 cell suspension and reagents were dispensed at 600cells/6 ul/well in 1536-well tissue culture treated black solid bottom plates using a Multidrop dispenser. After the assay plates were incubated at a 37 C/5% CO2 incubator for 5 hours, 23 nL of compounds dissolved in DMSO, positive and negative controls was transferred to the assay plate by a pintool work station. The plates were incubated at 37 C for 40 hours. The luminescence intensity were measured at 0h, 8h, 16h, 24h, 32h and 40h time points using ViewLux plate reader during compound treatment.

Q: Which outcome does the source give for `CCOP(OCC)OCC` here?
A: Its outcome is “inactive”.

Q: Which outcome does the source give for `COC(=O)NC(=S)Nc1ccccc1NC(=S)NC(=O)OC` here?
A: The outcome was “inactive”.

Q: Which outcome does the source give for `CN=C=S` here?
A: The outcome was “inactive”.

Q: Which outcome does the source give for `CN(C)CCO` here?
A: The outcome was “inactive”.

Q: With `C#CC(C)(C)NC(=O)c1cc(Cl)cc(Cl)c1` as the molecule, how does the outcome read?
A: Its outcome is “inactive”.

Q: Which outcome does the source give for `CC(C)C1(C)N=C(c2nc3ccccc3cc2C(=O)O)NC1=O` (stereo not given) here?
A: The outcome was “inactive”.

Q: Which outcome does the source give for `C=CC(N)=O` here?
A: Its outcome is “inactive”.

Q: With `COC(=O)c1ccccc1C(=O)OC` as the molecule, how does the outcome read?
A: Its outcome is “inactive”.

Q: With `O=[N+]([O-])c1ccccc1` as the molecule, how does the outcome read?
A: The outcome was “inactive”.

Q: For `CN(C)N=O`, which outcome is on record?
A: Its outcome is “inactive”.

Q: Which outcome does the source give for `NCCc1ccc(O)cc1` here?
A: Its outcome is “inactive”.

Q: For `ClCc1cccnc1`, which outcome is on record?
A: Its outcome is “inactive”.

Q: With `CC(C)=C[C@@H]1[C@@H](C(=O)OCc2coc(Cc3ccccc3)c2)C1(C)C` as the molecule, how does the outcome read?
A: Its outcome is “inactive”.

Q: Which outcome does the source give for `CCCCCOC(=O)c1ccccc1C(=O)OCCCCC` here?
A: Its outcome is “inactive”.

Q: For `C1CN2CCN1CC2`, which outcome is on record?
A: The outcome was “inactive”.

Q: Which outcome does the source give for `CCOC(=O)c1ccccc1C(=O)OCC` here?
A: Its outcome is “inactive”.

Q: With `Cc1ccccc1O` as the molecule, how does the outcome read?
A: The outcome was “inactive”.

Q: For `CC(C)(C)OOC(=O)c1ccccc1`, which outcome is on record?
A: Its outcome is “inactive”.

Q: Which outcome does the source give for `O=NN1CCCCCCC1` here?
A: The outcome was “inactive”.

Q: With `[N-]=[N+]=[N-]` as the molecule, how does the outcome read?
A: Its outcome is “inactive”.

Q: With `CNC(=O)Oc1ccccc1OC(C)C` as the molecule, how does the outcome read?
A: The outcome was “inactive”.

Q: With `Nc1ccc(Oc2ccc(N)cc2)cc1` as the molecule, how does the outcome read?
A: The outcome was “inactive”.

Q: With `C[C@]12CC[C@H]3[C@@H](CC[C@@]45O[C@@H]4C(O)=C(C#N)C[C@]35C)[C@@H]1CC[C@@H]2O` as the molecule, how does the outcome read?
A: The outcome was “inactive”.

Q: With `ClCCBr` as the molecule, how does the outcome read?
A: Its outcome is “inactive”.

Q: With `C1CC2OC2CC1C1CO1` (stereo not given) as the molecule, how does the outcome read?
A: The outcome was “inactive”.

Q: Which outcome does the source give for `O=[N+]([O-])c1ccc([As](=O)(O)O)cc1` here?
A: Its outcome is “inactive”.

Q: Which outcome does the source give for `COC(=O)c1ccccc1N` here?
A: The outcome was “inactive”.

Q: With `Cc1ccc(N)cc1Cl` as the molecule, how does the outcome read?
A: The outcome was “inactive”.

Q: Which outcome does the source give for `[O-][Cl+2]([O-])O` here?
A: The outcome was “inactive”.

Q: With `Cc1[nH]c(=O)n(C(C)(C)C)c(=O)c1Cl` as the molecule, how does the outcome read?
A: Its outcome is “inactive”.

Q: Which outcome does the source give for `CC1C=[C-]C=C1.[C-]#[O+].[C-]#[O+].[C-]#[O+].[Mn]` here?
A: The outcome was “inactive”.

Q: For `Nc1ccccc1C(=O)O`, which outcome is on record?
A: The outcome was “inactive”.

Q: Which outcome does the source give for `CON(C)C(=O)Nc1ccc(Cl)c(Cl)c1` here?
A: Its outcome is “inactive”.

Q: With `CCCCCCCCCCCC#N` as the molecule, how does the outcome read?
A: Its outcome is “inactive”.

Q: Which outcome does the source give for `CCNc1nc(NC(C)C)nc(SC)n1` here?
A: Its outcome is “inactive”.

Q: For `Clc1ccccc1Cl`, which outcome is on record?
A: The outcome was “inactive”.

Q: For `c1ccc2c(c1)oc1ccccc12`, which outcome is on record?
A: The outcome was “inactive”.

Q: For `O=c1[nH]c2ccccc2c(=O)o1`, which outcome is on record?
A: Its outcome is “inactive”.

Q: With `O=C(NC(=O)c1c(F)cccc1F)Nc1cc(Cl)c(OC(F)(F)C(F)C(F)(F)F)cc1Cl` (stereo not given) as the molecule, how does the outcome read?
A: Its outcome is “inactive”.

Q: With `O=S(=O)(c1ccc(O)cc1)c1ccc(O)cc1` as the molecule, how does the outcome read?
A: Its outcome is “inactive”.
